Screening data (PubChem)
A selection: hits, their analogues and other compounds. The true share with any hit is near 0.8%.
Tb PGK inh: blocks T. brucei phosphoglycerate kinase; P07378; PGK/GAPDH coupled, Kinase-Glo luminescence, 60 min; Potency, µM (titrated, usually from 57.5 µM), actives largely listed as inhibitors; 380,000 tested, 0.043% active; also: nearly all actives have a fitted effect of over 60% in size
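Luminescent ATP detection (Kinase-Glo Plus) follows a 60-minute room-temperature incubation, with wells lacking PGK as controls. Buffer: 100 mM TEA (pH 7.6), 5 mM MgCl2, 0.01% Tween-20. Coupling enzyme GAPDH (100 nM final) supplies unstable 1,3-BPG in-well.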
APE1 inh: APE1 (human) endonuclease inhibition; P27695; recombinant APE1, TAMRA/BHQ-2 abasic DNA cleavage fluorescence; Potency, µM (doses to about 65.8 µM), hits mostly inhibitors; 350,000 tested, 0.35% active; AID 2517; also: nearly all actives have a fitted effect of over 55% in size
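Substrate: short duplex with […] THF abasic site, 5'-TAMRA and 3'-BHQ-2, 50 nM final. APE1 at 0.75 nM, preincubated 15 min RT with compound. Fluorescence increase from first to third read measured activity.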
Tb PFK block: inhibitors of T. brucei phosphofructokinase; O15648; T. brucei PFK, ADP-Glo luminescence; Potency, µM (series often up to 57.5 µM), hits mostly inhibitors; 330,000 tested, 0.17% active; AID 485367; also: nearly all actives have a fitted effect of over 60% in size
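Compounds were pin-transferred as a titration series up to 57 uM into substrate buffer (0.5 mM F6P, 0.1 mM ATP, pH 8.0), then 1.25 nM PFK was added and reactions ran 45 min before ADP-Glo detection.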
TDP1 block: inhibitors of human tyrosyl-DNA phosphodiesterase TDP1. Q9NUW8. recombinant TDP1, AlphaScreen DNA substrate cleavage. Potency, µM (top dose mostly 130 µM), most hits filed as inhibitors. 350,000 tested, 0.28% active; also: nearly all actives have a fitted effect of over 40% in size
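Enzyme-compound mixtures sat 15 min at room temperature, followed by a 5 min reaction with 15 nM final substrate and 10 min with AlphaScreen beads. Recombinant human Tdp1 was used at 1 nM final.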
PI4K2A inh: PI4K2A (human) kinase inhibition | purified PI4K2A, ADP-Glo luminescence, 1 h; active compounds read low | activity change, negative = inhibition, % at 76.9 µM | 420,000 tested, 0.13% active; in the data active = activity change below about -50%; inconclusive = mostly about -30% to -49%
Target sequence (Q9BTU6 whole entry, looked up): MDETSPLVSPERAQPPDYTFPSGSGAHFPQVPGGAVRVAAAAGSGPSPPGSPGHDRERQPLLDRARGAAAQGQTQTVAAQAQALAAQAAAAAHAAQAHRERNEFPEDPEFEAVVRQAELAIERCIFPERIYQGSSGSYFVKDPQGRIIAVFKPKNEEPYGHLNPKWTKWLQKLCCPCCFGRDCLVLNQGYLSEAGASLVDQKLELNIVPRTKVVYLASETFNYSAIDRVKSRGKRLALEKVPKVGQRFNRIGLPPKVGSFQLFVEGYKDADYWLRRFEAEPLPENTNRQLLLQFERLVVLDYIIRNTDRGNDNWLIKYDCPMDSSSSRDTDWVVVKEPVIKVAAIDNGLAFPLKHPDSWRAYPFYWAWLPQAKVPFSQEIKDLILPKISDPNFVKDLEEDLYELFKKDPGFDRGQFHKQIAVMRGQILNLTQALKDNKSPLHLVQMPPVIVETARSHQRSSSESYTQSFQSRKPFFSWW
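In this quantitative HTS, ADP production by PI4K2A was quantified luminescently after 1 h at ambient temperature; 100 microM adenosine served as plate-quality control.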
FEN1 inhibitor: blocks human flap endonuclease 1; AID 588795; 390,000 tested, 0.35% active; Potency, µM (titrated, usually from 114 µM), most hits filed as inhibitors; Recombinant FEN1 flap cleavage, fluorescence, 15 min; also: nearly all actives have a fitted effect of over 65% in size
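Nuclease activity of 10 nM FEN1 was measured after 15 min of room-temperature exposure to titrated compounds, by adding 50 nM flap substrate and reading plates at 0 and 15 min.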
Hits are given with their value; 0 = inactive; ? = inconclusive; - = not tested or not shown; ! = not confirmed by another sample; [ ] = another dose, or the depositor's remark. Unless noted, calls follow the shape of the dose curve; as a rule, active = well fitted curve in the direction sought with a large enough effect; inconclusive = small, poorly fitted or top-dose-only effect, or another doubt; inactive = no such curve, though single readings can be large; an effect the other way counts as inactive or inconclusive.

SMILES	Tb PGK inh	APE1 inh	Tb PFK block	TDP1 block	PI4K2A inh	FEN1 inhibitor
CCCCC(CC)CN=C(N)NC(N)=NCCCCCCN=C(N)NC(N)=NCC(CC)CCCC (configuration not stated)	0	0	?	0	0	50.1µM
COc1ccccc1NC(=O)Nc1ccnn1C1CCCCC1	0	0	0	0	0	0
O=C(N/N=C/c1ccc(OC(=O)c2ccc([N+](=O)[O-])cc2)cc1)c1cccnc1	0	0	0	0	0	0
CCOC(=O)N1CCC(n2c(=O)[nH]c3cc(Cl)ccc32)CC1	-	-	-	-	0	-
CCN(C)c1ccc(/C=N\n2nnnc2N)cc1	0	0	0	50.1µM	0	0
CC(C)c1cccc(-c2ccc3c(c2)S(=O)(=O)c2cccc(C(=O)NCc4ccco4)c2C3=O)c1	0	0	0	44.7µM	0	0
O=C(CNC(=O)/C=C/c1ccco1)N=Nc1c(O)[nH]c2ccccc12	?	8.4µM	?	40µM	0	0
Cc1ccc(NS(=O)(=O)c2cccc(F)c2)cc1C	-	-	-	0	-	-
N#Cc1c(-c2ccccc2)nc(SCC(=O)Nc2nnc(C(F)(F)F)s2)[nH]c1=O	0	0	0	0	0	0
CCc1oc(C(=O)O)cc1CN(CC)CC	0	0	-	0	0	0
Oc1cccc(-c2nnc(-c3cccc(O)c3)nn2)c1	?	-	-	-	-66.0	0
COc1ccc(/C=C2/C(=O)N(c3cccc(F)c3)N=C2C)c(OC)c1	0	0	0	-	-51	0
c1ccc2c(c1)Cn1c-2nc2ccccc21	?	0	0	0	-52.6	0
O=C(O)CCc1ccc(-c2cccs2)n1CCC(=O)O	0	14.1µM	?	-	0	0
CC(=O)OCCCNc1cc(SCc2ccco2)c2nonc2c1[N+](=O)[O-]	0	?	?	0	?	56.2µM
CCS(=O)(=O)c1ccc(N=Nc2ccc(O)c3ncccc23)c(OC)c1	0	0	0	0	0	0
C#Cc1ccc([C@H]2C=C(C(=O)O)O[C@@H](OCc3ccc(CO)cc3)C2)cc1	0	31.6µM	0	-	0	0
C=CCCCN(Cc1ccccc1)S(=O)(=O)c1ccccc1Br	0	0	0	40µM	0	0
O=CNc1ccc(/C=C/c2ccnc3ccccc23)cc1	-	-	-	-	-	0
COc1ccc(NS(=O)(=O)c2ccc3c(c2)CCC(=O)N3)cc1	-	-	-	0	-	-
CCCCC/C=C/C=C1/C(=O)C=C[C@@H]1C/C=C\CCCC(=O)O	-	?	-	18µM!	-	-
O=C1C=C(O)c2[nH]c(=O)ccc2C1=O	0	-	-	-	?	?
COc1ccc(NC(=O)CSc2nc(-c3ccco3)nc3cc(=O)[nH]n23)cc1Cl	0	0	0	50.1µM	0	0
N#C/C(=C\c1ccccc1C(=O)O)c1nc2ccccc2[nH]1	0	0	0	-	0	0
COc1cc(S(=O)(=O)O)c(C)cc1N=Nc1c(O)ccc2cc(S(=O)(=O)O)ccc12	-	-	-	-	-	35.5µM
SMILES	Tb PGK inh	APE1 inh	Tb PFK block	TDP1 block	PI4K2A inh	FEN1 inhibitor
COc1ccc(CCC(=O)NO)cc1	-	-	-	-	-	0
COc1cc2nc(N3CCN(C)CC3)nc(NC3CC3)c2cc1OC	-	-	-	-	-	0
NS(=O)(=O)c1ccc(CCNS(=O)(=O)c2ccccc2)cc1	0	0	0	0	0	0
COc1ccc(OC)c2c1C(=O)c1ccccc1C2=O	0	?	0	-	0	?
NC(=O)c1cc[n+](CC2=C(C(=O)O)N3C(=O)[C@@H](NC(=O)C(c4ccccc4)S(=O)(=O)[O-])[C@H]3SC2)cc1 (some centres not stated)	1.1µM	0	0	0	?	2.2µM
O=C(Nc1ccc2oc(-c3ccccc3F)nc2c1)c1ccc([N+](=O)[O-])o1	0	2.7µM	0	-	0	0
CC(=O)c1cc2c(s1)c1cnn(Cc3ccccc3F)c(=O)c1n2C	-	-	-	0	-	-
COc1cc2c[n+](C)c3c4ccccc4ccc3c2cc1OC	0	-	-	-	0	6.3µM
